# Measurements reported in PubChem BioAssay.
# Active and inactive are the calls of the source.
# Test system: not listed separately
# Experiment: MM1S myeloma cell viability, profiling panel, resazurin fluorescence, basal, 24 h, PK04 Diversity Set (AID 1174);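 also: MM1S multiple myeloma cell line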
# Conditions: higher = more signal, called active from +8 up or from −8 down
# Also: test concentration not given here.
row,Compound,z-score
1,O=C(NC1CC1)[C@@H]1c2ccccc2C(=O)N(Cc2ccc(OC(F)(F)F)cc2)[C@H]1c1ccc(CO)cc1,1.23 (inactive)
2,O=C1C2C=CC(C(O)c3c(F)cccc3Cl)N(Nc3ccc([N+](=O)[O-])cc3)C2C(=O)N1c1ccccc1 (configuration not stated),-0.396 (inactive)
3,C[C@@H]1NC(=O)C([C@@H](C)OCc2ccccc2)NC(=O)[C@@]23C(=O)N[C@@H](Cc4ccccc4)C2[C@H](C)[C@@]2(C)O[C@H]2C3/C=C/C/C=C\CNC1=O (some centres not stated),0.026 (inactive)
4,CC1CC/C=C\[C@H]2OC34C=CCN(c5ccc(Cl)cc5)C(=O)[C@H]3N(CCCCCCO)C(=O)[C@]4(C)C2C(=O)O1 (some centres not stated),0.722 (inactive)
5,CC1=C([C@H](O)CCc2ccccc2)[C@H](CO)n2c(=O)n(-c3ccccc3)c(=O)n2C1,0.199 (inactive)
6,CCOC(=O)C[C@H]1[C@H](OC(=O)Cc2ccc3c(c2)OCO3)[C@@H](NC(=O)Cc2ccc(OC)cc2)c2cc(OCCCO)ccc2N1C(=O)Cc1ccc(OC)cc1,0.594 (inactive)
7,COc1ccc(C(O)C2C=CC3C(=O)NC(=O)C3N2Nc2ccc(Cl)cc2Cl)c2ccccc12 (configuration not stated),-0.423 (inactive)
8,C=C1C(=O)C=C2CN(C(=O)c3ccccc3)[C@@](Cc3ccc(OC)cc3)(C(=O)OC)[C@@H]12,-1.82 (inactive)
9,COC(=O)[C@@]1(Cc2ccccc2)[C@H]2c3cc(C(=O)N(C)C)n(Cc4ccc(S(C)(=O)=O)cc4)c3C[C@H]2CN1C(=O)c1ccccc1,-2.74 (inactive)
10,CCCNC(=O)[C@@]1(c2ccc([N+](=O)[O-])cc2)CC(=O)N(C(C)C)[C@@H]1c1ccc(CO)cc1,-0.96 (inactive)

# Molecular target: Dihydroorotate dehydrogenase (quinone), mitochondrial (Plasmodium falciparum (isolate 3D7)) (UniProt Q08210)
# Sequence (Q08210 whole entry, looked up): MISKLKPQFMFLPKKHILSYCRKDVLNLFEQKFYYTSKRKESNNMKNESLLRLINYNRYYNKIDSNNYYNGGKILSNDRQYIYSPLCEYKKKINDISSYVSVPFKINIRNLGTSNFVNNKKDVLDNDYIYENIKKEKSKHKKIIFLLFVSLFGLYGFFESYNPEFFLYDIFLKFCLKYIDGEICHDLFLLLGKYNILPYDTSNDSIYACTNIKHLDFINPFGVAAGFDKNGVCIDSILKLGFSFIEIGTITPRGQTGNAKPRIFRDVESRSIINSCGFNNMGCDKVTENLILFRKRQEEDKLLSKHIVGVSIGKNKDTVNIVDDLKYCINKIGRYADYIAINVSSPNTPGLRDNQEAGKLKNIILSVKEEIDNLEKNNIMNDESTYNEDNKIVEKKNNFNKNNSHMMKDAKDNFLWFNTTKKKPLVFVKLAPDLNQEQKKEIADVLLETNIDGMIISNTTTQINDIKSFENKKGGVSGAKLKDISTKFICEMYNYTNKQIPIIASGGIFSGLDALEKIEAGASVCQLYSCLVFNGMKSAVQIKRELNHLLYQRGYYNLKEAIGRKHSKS
# Experiment: PfDHODH enzyme inhibitors, primary screen, biochemical, C-terminal His tag, absorbance 600 nm (AID 1175);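 also: recombinant parasite enzyme with a five histidine tag at its C terminus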
# Conditions: DCIP absorbance 600 nm, higher = more signal, called active from +8 up or from −8 down
row,Compound,composite z-score
1,COCCOC(=O)N1C(=O)[C@@]2(c3cc(C#Cc4ccc(OC)cc4)ccc31)[C@H](c1ccc(OCCO)cc1)N1[C@H](c3ccccc3)[C@H](c3ccccc3)OC(=O)[C@H]1[C@@H]2C(=O)NC[C@H](O)c1ccccc1,-1.12 (inactive)
2,CC1CC/C=C\[C@H]2OC34C=CCN(Cc5ccccc5)C(=O)[C@H]3N(CCCCCCO)C(=O)[C@@H]4C2C(=O)O1 (some centres not stated),0.285 (inactive)
3,[N-]=[N+]=Nc1ccccc1[C@@H]1OC(c2ccc(OCCCO)cc2)=N[C@]1(CCS(=O)(=O)c1ccccc1)C(=O)NCC(O)CO (some centres not stated),0.612 (inactive)
4,COC(=O)[C@@]1(Cc2ccccc2)[C@H]2c3cc(C(=O)N(C)C)n(CCSC(=N)N)c3C[C@H]2CN1C(=O)c1ccccc1,0.644 (inactive)
5,CC(C)[Si](C#CCCc1ccccc1)(O[C@H](c1ccccc1)c1cn(Cc2ccccc2)nn1)C(C)C,-0.262 (inactive)
6,O=C(NCc1ccc(F)cc1)[C@H]1C[C@H]2C(=O)N3CCC[C@H]3C(=O)N2[C@H]1c1ccc(O)cc1,-1.47 (inactive)
7,COC(=O)[C@]1(Cc2ccccc2)N=C(c2ccc(OCCCO)cc2)O[C@@H]1c1ccccc1CN=[N+]=[N-],1.94 (inactive)
8,CC(C)C[C@@H]1NC(=O)[C@@H]2C[C@H](C(=O)NCCCCCCNC(=O)CS)[C@H](c3cccc(OCCO)c3)N2C1=O,0.283 (inactive)
9,O=C1O[C@@H](c2ccccc2)[C@@H](c2ccccc2)N2[C@@H](c3ccc(OCCO)cc3)[C@]3(C(=O)Nc4ccc(C#CCCO)cc43)[C@@H](C(=O)O)[C@H]12,-1.25 (inactive)
10,CCCC[C@H]1C[C@@H]1[C@@H]1N(C(C)=O)[C@H](c2cccc(OC)c2)CC12CC2,0.348 (inactive)
11,C=C(COC)/C(=C/C[C@@H](OC(C)=O)c1ccccc1OCCO)c1cnc2ccccc2c1,-7.89 (inactive)
12,CN(C)CCCNC(=O)[C@@]1(C)c2ccccc2C(=O)N(Cc2ccc(OC(F)(F)F)cc2)[C@H]1c1ccc(CO)cc1,-0.397 (inactive)
13,C=CC[C@]1(C(=O)NCC(O)CO)COC(c2ccc(OCCCO)cc2)=N1 (some centres not stated),0.233 (inactive)
14,C=CCC(OC(C)=O)[C@@H]1[C@@H](N(Cc2cccc3ccccc23)C(=O)c2ccc(-c3ccccc3)cc2)c2cc(OCCCO)ccc2N1C(=O)Cc1ccc2ccccc2c1 (some centres not stated),-0.0628 (inactive)
15,CCCCCC1=C2CNC(CC(C)C)(C(=O)OC)C=C2C(C)C1=O (configuration not stated),-1.09 (inactive)
16,CN1C(=O)[C@@H]2[C@@H](CC(COc3ccccc3)=C3[C@@H](CCc4ccccc4)OB(O)C[C@@H]32)C1=O,-0.399 (inactive)
17,COC(=O)[C@@]1(Cc2ccc(OC)cc2)[C@H]2c3cc(C(=O)N4CCCC4)n(Cc4ccc(C(F)(F)F)nc4)c3C[C@H]2CN1C(=O)c1ccccc1,-0.77 (inactive)
